“And” between values parts separate entries of the source, which are not always exact repeats. Equal entries are not always repeated. Where two headings read alike, the source gives them in different places.
Experiments:
Settings in all cases: concentration: 1 μM, replicates: in singlicate, n = 1
TLK2 = test system: TLK2
TNIK = test system: TNIK
TNK1 = test system: TNK1
TNK2 = test system: TNK2
TNNI3K = test system: TNNI3K
TRKA = test system: T1, TRKA
T1 construct: gene NTRK1

TRKB = test system: TRKB
TRKC = test system: T2, TRKC
T2 construct: gene NTRK3

TRPM6 = test system: TRPM6
TSSK1B = test system: TSSK1B
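Note: KINOMEscan kinase panel screen.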

Row | SMILES | %Inh (TLK2) | %Inh (TNIK) | %Inh (TNK1) | %Inh (TNK2) | %Inh (TNNI3K) | %Inh (TRKA) | %Inh (TRKB) | %Inh (TRKC) | %Inh (TRPM6) | %Inh (TSSK1B) | %Inh (TLK2; 1 µM) | %Inh (TNIK; 1 µM) | %Inh (TNK1; 1 µM) | %Inh (TNK2; 1 µM) | %Inh (TRKB; 1 µM) | %Inh (TRKC; 1 µM) | %Inh (TRPM6; 1 µM) | %Inh (TNNI3K; 1 µM) | %Inh (TRKA; 1 µM) | %Inh (TSSK1B; 1 µM)
1 | Nc1nc(-c2ccc3c(N)n[nH]c3c2)cc(N2CCCC2)n1 [GSK2227430] | 0% | 0% | 0% | 0% | 0% | 0% | 0% | 0% | 0% | 0% | – | – | – | – | – | – | – | – | – | –
2 | O=C(NOCC1CC1)c1ccc(F)c(F)c1Nc1ccc(I)cc1Cl | 0% | 2% | 26% | 0% | 0% | 0% | 0% | 0% | 0% | 0% | – | – | – | – | – | – | – | – | – | –
3 | Cc1nnc(-c2ccc3occ(-c4ccc(C(C)O)cc4)c3c2)o1 (stereo not drawn) | 0% | 0% | 0% | 0% | 27% | 0% | 0% | 37% | 0% | 0% | – | – | – | – | – | – | – | – | – | –
4 | COc1ccc(Nc2nccc(N3CCC(NC(=O)Nc4cccc(C(C)=O)c4)C3)n2)cc1 (stereo not drawn) [GSK1379731] | 0% | 0% | 0% | 0% | 48% | 50% | 44% | 78% | 2% | 0% | – | – | – | – | – | – | – | – | – | –
5 | COc1cc2ncn(-c3cc(OCc4sccc4Cl)c(C(N)=O)s3)c2cc1OC [GSK448459] | 0% | 74% | 0% | 24% | 0% | 47% | 25% | 14% | 0% | 1% | – | – | – | – | – | – | – | – | – | –
6 | Cc1c2ccc(N(C)c3ccnc(Nc4cccc(S(N)(=O)=O)c4)n3)cc2nn1Cc1ccccc1.Cl.Cl [GW787226] | 12% | 88% | 62% | 0% | 3% | 0% | 0% | 0% | 41% | 1% | – | – | – | – | – | – | – | – | – | –
7 | CN1c2ccc(CNc3ccc(F)cc3)cc2-c2c(cnn2C)S1(=O)=O | 0% | 9% | 12% | 0% | 0% | 0% | 0% | 0% | 0% | 0% | – | – | – | – | – | – | – | – | – | –
8 | O=C1Cc2cc(Nc3nc(NCc4cccc(S(=O)(=O)C(F)(F)F)c4)ncc3C(F)(F)F)ccc2N1 | 3% | 0% | 0% | 10% | 0% | 17% | 0% | 10% | 0% | 19% | – | – | – | – | – | – | – | – | – | –
9 | CN(C(=O)c1ccc(-c2cc(-c3c[nH]nc3-c3ccccn3)ccn2)cc1)C1CCOCC1 [GW810083] | 0% | 23% | 0% | 0% | 0% | 38% | 41% | 17% | 0% | 0% | – | – | – | – | – | – | – | – | – | –
10 | CCc1nc(-c2cccc(C)c2)c(-c2ccnc(NCc3ccccc3)c2)s1 | 0% | 24% | 0% | 0% | 0% | 0% | 0% | 0% | 0% | 22% | – | – | – | – | – | – | – | – | – | –
11 | Cl.Cl.Cl.Fc1ccc(-c2ncn(C3CCNCC3)c2-c2ccnc(Nc3ccccc3)n2)cc1 [SB-238039] | – | – | – | – | 0% | 0% | – | – | – | 0% | 13% and 0% | 86% and 84% | 58% and 12% | 0% and 10% | 18% and 16% | 67% and 0% | 6% and 0% | – | – | –
12 | CN1c2ccc(NCc3ccc(F)cc3)cc2-c2c(cnn2C)S1(=O)=O | 0% | 38% | 35% | 0% | 2% | 0% | 0% | 2% | 0% | 0% | – | – | – | – | – | – | – | – | – | –
13 | Fc1ccc(-c2ncn(CCCN3CCOCC3)c2-c2ccccn2)cc1 [SB-211742] | 0% | 0% | 24% | 0% | 0% | 0% | 0% | 0% | 0% | 0% | – | – | – | – | – | – | – | – | – | –
14 | Cn1cc(-c2ccc3c(c2)CCN3C(=O)Cc2ccccc2Cl)c2c(N)ncnc21 [GSK2608885] | 0% | 69% | 100% | 74% | 64% | 42% | 0% | 0% | 33% | 17% | – | – | – | – | – | – | – | – | – | –
15 | O=C(NCCNc1ccnc(Nc2ccc(F)cc2)n1)Nc1ccccc1F [GSK1379880] | 0% | 0% | 0% | 8% | 5% | 0% | 18% | 13% | 24% | 0% | – | – | – | – | – | – | – | – | – | –
16 | NCC(NC(=O)c1cc(-c2cn[nH]c2)c(-c2ccnc3[nH]ccc23)s1)c1ccccc1.O=C(O)C(F)(F)F.O=C(O)C(F)(F)F (stereo not drawn) [GSK1325775] | 14% | 39% | 0% | 0% | 0% | 76% | 57% | 57% | 45% | 33% | – | – | – | – | – | – | – | – | – | –
17 | Cn1ccc2ncnc(Oc3ccc(NC(=O)Nc4ccncc4)c(Cl)c3)c21 | 0% | 0% | 0% | 0% | 0% | 0% | 0% | 0% | 0% | 0% | – | – | – | – | – | – | – | – | – | –

Row | SMILES | %Inh (TLK2) | %Inh (TNIK) | %Inh (TNK1) | %Inh (TNK2) | %Inh (TNNI3K) | %Inh (TRKA) | %Inh (TRKB) | %Inh (TRKC) | %Inh (TRPM6) | %Inh (TSSK1B) | %Inh (TLK2; 1 µM) | %Inh (TNIK; 1 µM) | %Inh (TNK1; 1 µM) | %Inh (TNK2; 1 µM) | %Inh (TRKB; 1 µM) | %Inh (TRKC; 1 µM) | %Inh (TRPM6; 1 µM) | %Inh (TNNI3K; 1 µM) | %Inh (TRKA; 1 µM) | %Inh (TSSK1B; 1 µM)
18 | Cc1cn2c(=O)cc(N3CCOCC3)nc2n1Cc1cccc(Cl)c1Cl [GSK2334006] | 0% | 0% | 0% | 12% | 0% | 17% | 0% | 0% | 0% | 29% | – | – | – | – | – | – | – | – | – | –
19 | NS(=O)(=O)c1cccc(-c2ccc3ncc(N4CCOCC4)nc3c2)c1 [GSK1535721] | 8% | 34% | 0% | 2% | 14% | 37% | 0% | 5% | 0% | 0% | – | – | – | – | – | – | – | – | – | –
20 | Cc1nnc(-c2ccc3ncc(-c4ccc(S(C)=O)cc4)n3c2)o1 (stereo not drawn) | 0% | 0% | 0% | 0% | 1% | 0% | 0% | 36% | 6% | 0% | – | – | – | – | – | – | – | – | – | –
21 | Cl.Oc1cccc(Nc2ccnc3cc(-c4ccncc4)ccc23)c1 [GW494601] | 9% | 86% | 72% | 16% | 33% | 68% | 11% | 25% | 0% | 0% | – | – | – | – | – | – | – | – | – | –
22 | CC(=O)Nc1ccc(COc2ccc(Nc3ccnc4cc(-c5ccccn5)ccc34)cc2)cc1.Cl [GW440148] | 25% | 0% | 6% | 37% | 2% | 14% | 11% | 25% | 42% | 1% | – | – | – | – | – | – | – | – | – | –
23 | NS(=O)(=O)c1cccc(-c2ccc3nccc(-c4cccc(S(N)(=O)=O)c4)c3c2)c1 [GW867253] | 15% | 16% | 0% | 0% | 0% | 0% | 0% | 0% | 0% | 0% | – | – | – | – | – | – | – | – | – | –
24 | Cc1cccc(-c2nc(-c3ccc(S(C)(=O)=O)cc3)sc2-c2ccncc2)c1 | 13% | 36% | 0% | 0% | 0% | 6% | 0% | 0% | 9% | 0% | – | – | – | – | – | – | – | – | – | –
25 | COc1ccc(Nc2nccc(N3CCC(NC(=O)Nc4cc(C)ccc4C)C3)n2)cc1 (stereo not drawn) [GSK1379741] | 0% | 0% | 0% | 9% | 0% | 0% | 0% | 22% | 32% | 13% | – | – | – | – | – | – | – | – | – | –
26 | COC(=O)Nc1nc2cc(Oc3ccc(NC(=O)Nc4cc(F)ccc4F)cc3)ccc2[nH]1.Cl [GW701424] | 3% | 0% | 0% | 11% | 81% | 5% | 68% | 76% | 0% | 0% | – | – | – | – | – | – | – | – | – | –
27 | COc1ccc(S(=O)(=O)NC2CCN(c3cc(C)nc(Nc4cccc(C#N)c4)n3)CC2)cc1.O=C(O)C(F)(F)F [GSK1653539] | 0% | 0% | 0% | 8% | 0% | 7% | 0% | 0% | 0% | 0% | – | – | – | – | – | – | – | – | – | –
28 | Fc1ccc(-c2ncn(CCCN3CCOCC3)c2-c2cccnc2)cc1 [SB-211743] | 0% | 13% | 14% | 0% | 0% | 0% | 0% | 0% | 3% | 0% | – | – | – | – | – | – | – | – | – | –
29 | Cc1nnc(-c2ccc(C)c(-c3ccc(C(=O)Nc4ccc(NS(C)(=O)=O)cc4)cc3)c2)o1 [GW702865] | 4% | 0% | 0% | 3% | 0% | 23% | 0% | 26% | 7% | 15% | – | – | – | – | – | – | – | – | – | –
30 | CN(C1=C(c2ccccc2)C(=O)NC1=O)c1ccccc1 [SB-334860] | 6% | 4% | 7% | 18% | 20% | 18% | 0% | 0% | 31% | 11% | – | – | – | – | – | – | – | – | – | –
31 | Cc1cccc(-c2nc(Nc3ccc4ncsc4c3)c3ccccc3n2)n1 [GW867588] | 0% | 15% | 39% | 0% | 1% | 14% | 0% | 0% | 0% | 0% | – | – | – | – | – | – | – | – | – | –
32 | NCCNS(=O)(=O)c1ccc(-c2ccnc3[nH]ccc23)cc1 [GSK977617] | – | – | 0% | – | – | – | – | – | 0% | – | 37% and 34% | 61% and 55% | – | 4% and 6% | 89% and 82% | 80% and 63% | – | 13% and 5% | 100% and 97.9% | 56% and 46%
33 | COc1ccc(CNC(=O)NC2CCN(c3ccnc(Nc4ccc(OC)cc4)n3)C2)cc1 (stereo not drawn) [GSK1379727] | 0% | 0% | 0% | 12% | 0% | 0% | 0% | 47% | 0% | 13% | – | – | – | – | – | – | – | – | – | –
